# Assay results as given in PubChem BioAssay (NCI).
# Compounds without any hit were thinned out: in the full panel of roughly 83,000, 20% have a hit.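 The test compound was applied at a single concentration to cells in 96-well plates for 48 hours, and percent growth was recorded.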 Activity calls are given as the source filed them. The calls were made as follows: active = growth percent below 10; inactive = the rest.
# System: MDA-MB-468 breast
# Assay: NCI-60 one-dose screen, 48 h (100 = growth as untreated, 0 = no growth, -100 = all killed)
# Conditions: 10 µM unless noted
row,Compound,growth
1,CN1CCN(Cc2ccc(NC(=O)c3cncc(C#Cc4cnc(N)c5ccc(F)cc45)c3)cc2C(F)(F)F)CC1,-34.4% (active)
2,COc1cc(/C=C/C(=O)c2ccc(C)cc2)ccc1Oc1nc(NCCO)nc(N2CCOCC2)n1,27.2% (inactive)
3,COc1ccc(CCl)c(C)c1OC,109% (inactive)
4,O=C1c2ccccc2-c2cn(Cc3ccccc3)c3cccc(c23)C1c1cccnc1 (stereo not given),27.9% (inactive)
5,COc1cc(CNS(=O)(=O)c2ccc(C)cc2)ccc1OCc1cn(-c2ccccc2)nn1,70.7% (inactive)
6,C/C(=N\NC(=O)CSc1nc2ccccc2c(=O)n1CCc1ccc(S(N)(=O)=O)cc1)c1ccc(Br)cc1,84.1% (inactive)
7,Cc1cccc(N=NC(=S)NNc2cccc(C)c2)c1,116% (inactive)
8,CCC(C)(O)Cc1ccc(Cl)cc1 (stereo not given),101% (inactive)
9,C#Cc1cccc(NC(=O)c2ccccc2NC(=O)C=C)c1,70.9% [8.25 µM] (inactive)
10,O=C(CCCCCCCn1cc(-c2cccnc2)nn1)Nc1ccccc1-c1ccccc1,48.2% (inactive)
11,Nc1ccc(N2CCOCC2)cc1,96.9% (inactive)
12,COC(=O)[C@@H](Cc1c[nH]c2ccccc12)NC(=O)CCCCOc1cc(O)c2c(=O)cc(-c3ccccc3)oc2c1,71.3% (inactive)
13,COc1cc(-c2cc(/C=C3\C(=O)Nc4cc(Cl)ccc43)[nH]n2)cc(OC)c1OC,58.3% (inactive)
14,COc1cc2ncnc(Nc3ccc(C(=O)/C=C/c4ccc(C(F)(F)F)cc4F)cc3)c2cc1OC,107% (inactive)
15,c1cc[n+](C2c3ccccc3C([n+]3ccccc3)c3ccccc32)cc1 (stereo not given),-37.4% (active)
